A selection: hits, their analogues and other compounds. The true share with any hit is near 2.1%.
aSyn 5UTR inh: MLPCN primary screen, SNCA 5' untranslated region | AID 1813, 2009 | alpha-synuclein 5'UTR reporter, inhibitor activity | 300,000 compounds, 0.82% hits | inhibition, % (tested at 7.5 µM); in the data active = inhibition above about 60%; inconclusive = no clear call, values can overlap the other calls;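 note: H4 neuroglioblastoma cells stably carrying SNCA 5'UTR luciferase fusion; 0% = DMSO wells and 100% = positive control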
Platelet DG rel: inhibitors of platelet dense granule secretion, primary screen, cell-based, MLPCN, human platelets. 300,000 compounds, 0.22% hits. human platelet-rich plasma, SFLLRN dense granule ATP release, luminescence. AID 1663, 2009. inhibition, %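 (compounds screened at 7.5 µM in platelet-rich plasma)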;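 active = mean replicate score, as percent of positive control, at or above 50; inconclusive = mean below 50 but at least one replicate at or above 50; inactive = mean and every replicate below 50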
KLF5 inh: KLF5 expression inhibitors, primary screen, DLD-1 cells, luminescence; inhibition, % at 5 µM; DLD-1 KLF5 promoter-luciferase reporter; AID 1700, 2009; 290,000 compounds, 0.23% hits;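 active = inhibition above a per-plate limit of that plate's mean compound inhibition plus 3 SD, cut at about 60% in these data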;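 note: 0% = DMSO wells and 100% = LY294002 at 200 µM; higher means less KLF5 promoter-driven luciferase light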
Wee1 stabilizer: Wee1 degradation inhibitors, primary screen, cell-based, HeLa, Wee1K328M-luciferase, luminescence. Wee1-like protein kinase (Homo sapiens), P30291. HeLa Luc-Wee1K328M stability; 100% = proteasome inhibitor MG132 effect. reporter increase, % at 5 µM. 220,000 compounds, 1.2% hits. AID 1321, 2008;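 active = activation above the mean of all tested compounds plus 3 SD, set per screening run, cut at about 8.8% in these data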;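 note: cells exposed to compound for 20 h before luminescence read; 0% = DMSO alone and 100% = MG132 at 30 µM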
Target sequence (P30291 whole entry K328M): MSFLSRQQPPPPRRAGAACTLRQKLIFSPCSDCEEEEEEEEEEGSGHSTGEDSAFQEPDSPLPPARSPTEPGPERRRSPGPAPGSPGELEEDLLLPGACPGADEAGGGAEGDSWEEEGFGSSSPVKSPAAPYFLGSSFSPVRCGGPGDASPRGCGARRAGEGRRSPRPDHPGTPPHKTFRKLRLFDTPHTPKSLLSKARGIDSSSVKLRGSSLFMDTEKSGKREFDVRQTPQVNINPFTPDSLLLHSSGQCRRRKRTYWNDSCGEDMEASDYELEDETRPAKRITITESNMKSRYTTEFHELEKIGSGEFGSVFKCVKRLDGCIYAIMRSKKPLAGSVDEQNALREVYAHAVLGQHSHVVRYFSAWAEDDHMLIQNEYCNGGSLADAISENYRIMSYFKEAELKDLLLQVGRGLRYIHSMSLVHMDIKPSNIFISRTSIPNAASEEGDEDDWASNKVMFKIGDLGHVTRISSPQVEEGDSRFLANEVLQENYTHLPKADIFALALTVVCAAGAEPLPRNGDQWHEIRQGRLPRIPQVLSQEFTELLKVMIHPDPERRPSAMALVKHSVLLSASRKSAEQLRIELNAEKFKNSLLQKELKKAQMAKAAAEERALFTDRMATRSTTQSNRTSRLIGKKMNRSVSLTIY
HIF act: HIF pathway transcriptional activators, primary screen, cell-based, U2OS HRE-luciferase, luminescence | U2OS HRE-luciferase reporter; normalized: DMSO 0%, desferrioxamine 100% | activation, % at 7.5 µM (by protocol) | 300,000 compounds, 0.32% hits;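 active = mean activation of at least 10% of the iron chelator positive control signal, with at least half of replicates also reaching 10%; inconclusive = mean and replicate majority disagree about reaching 10%; inactive = mean and most replicates under 10%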
Starred values were filed as active, the others as inactive; ? = inconclusive; nt = not tested or not shown.

SMILES	aSyn 5UTR inh	Platelet DG rel	KLF5 inh	Wee1 stabilizer	HIF act
CCOc1ccc(-c2cc(CCCC(=O)Nc3cccc(OC)c3)no2)cc1	68*	-1	2	-2	-2
Cc1ccccc1-c1nc(-c2cccnc2)no1	-227	-3	-38	3	2
COc1cccc2cc(C(C)N(CCCN3CCOCC3)C(=S)Nc3cccc(C)c3C)oc12 (centres undefined)	13	-5	-23	0	0
Cc1ccc(CSc2nnc(SCC(=O)N/N=C/c3ccc(C(=O)O)cc3)s2)cc1	70*	-1	-5	-4	-2
O=C(NCCc1cccs1)c1ccc(Cl)cc1	21	12	-77	-2	-2
CN(NC1CC(=O)N(c2ccccc2)C1=O)c1ccccc1 (centres undefined)	nt	nt	-21	11*	nt
COCCCNCCOc1ccc(C(C)(C)c2ccccc2)cc1	-7	-4	8	9.7*	0
CCC(=O)n1nc(NCc2ccc(OC)c(OC)c2)nc1NCc1ccc(OC)c(OC)c1	6	11	-13	-2	227*
COc1ccc(NC(=S)N(CCCN2CCOCC2)C(C)c2cc3cccc(OC)c3o2)cc1 (centres undefined)	5	-1	-43	1	-1
Cc1ccc2nc(-c3ccccn3)c(Nc3ccccc3C)n2c1	38	29	0	-3	22*
O=C(c1cc(-c2ccccc2O)on1)N1CCCCCC1	-140	3	-135	nt	1
O=C(CSc1nnc(-c2ccc(F)cc2)o1)NC1CCCCC1	-11	-2	-62	10*	0
CN(C)c1ccc(C(=S)NC2CCCCC2)cc1	-111	3	-149	10*	2
CCC(C)(C)c1ccc(Oc2ccc(N)cc2)cc1	127*	1	51	-2	-5
COc1ccc(CN(CCC#N)CCC2(c3ccccc3)CC(C)N(C)CC2C)cc1OC (centres undefined)	-15	-17	-22	-1	0
OCCN(CCO)CC(O)COc1ccc(C23CC4CC(CC(C4)C2)C3)cc1 (centres undefined)	76*	-22	2	0	-6
Oc1cc(O)cc(-c2cc3ccc(O)cc3o2)c1	51	3	nt	nt	-1
CCc1ccc(/C=C/C(=O)c2cc(Br)ccc(=O)c2O)cc1	72*	11	-23	0	0
CN(C)CCn1c2ccccc2c2nc3ccc([N+](=O)[O-])cc3cc21	104*	-11	-1	-1	1
CCN1C(=NCCc2cccs2)N[C@@H](c2cccs2)C(C(=O)OC)=C1C	-3	-3	-2	nt	-1
Cc1ccc(C2/C(=C(/O)c3cnn(-c4ccccc4)c3C)C(=O)C(=O)N2CCCN2CCOCC2)o1 (centres undefined)	-111	7	-17	-4	3
CC1C/C(=N/Nc2nc3ccccc3[nH]2)CC(C)(C)C1 (centres undefined)	-58	-4	-136	10*	3
COc1cccc(-c2nc3ccc(O)cc3c(=O)o2)c1	-9	52*	6	8	0
Cc1cc(C)[n+](Cc2ccccc2)cc1C(N)=O	-16	-8	nt	nt	21*
C/C(=N\NC(=O)c1ccc(NS(=O)(=O)c2cccs2)cc1)c1ccccn1	71*	6	-18	2	0
SMILES	aSyn 5UTR inh	Platelet DG rel	KLF5 inh	Wee1 stabilizer	HIF act
Cc1cc(NC(=O)COC(=O)c2ccc(S(=O)(=O)N3CCCc4ccccc43)cc2)no1	46	-7	63*	4	0
Cc1ccc(/C=C/C(=O)NCCc2cccc(Cl)c2)o1	-12	14	-41	nt	-7
COc1ccc(C=O)cc1OS(=O)(=O)c1ccc(NC(C)=O)cc1	17	4	26	1	2
COc1ccc(C(=O)/C=C/C(=O)N(Cc2ccc3c(c2)OCO3)C(C(=O)NC2CCCCC2)c2ccncc2)c(O)c1 (centres undefined)	-10	12	10	-1	0
CCN(CCCNC(=O)CCNC(=O)Cn1ccc2ccccc2c1=O)c1ccccc1	15	1	-9	3	32*
COc1ccccc1-c1cc(C(F)(F)F)nc(S(=O)(=O)CCCC(=O)N2CCCCC2C)n1 (centres undefined)	-50	-1	-15	2	11*
O=C(Cc1csc(-c2ccccc2)n1)NCc1ccc(F)cc1	1	-3	-4	-3	-3
CC(=O)Nc1ccccc1C(=O)C(=O)Nc1ccc(C)c(C)c1	-182	0	-103	7	1
COc1cccc(/C=N/NC(=O)CNC(=O)C(c2ccccc2)c2ccccc2)c1O	32	14	25	nt	14*
CCOCCCNC(=S)N1C2CCC1CC(NC(=O)Nc1ccc(C(=O)OCC)cc1)C2 (centres undefined)	11	-9	-31	3	-1
C=CCn1c(SCc2cc(=O)n3ccsc3n2)nc2scc(C3CC3)c2c1=O	0	2	nt	nt	0
NN1C(=O)NC(c2ccccc2)(c2ccccc2)C1=O	-16	-11	-36	-3	-48
O=C(O)c1ncc(Cl)c(Cl)c1Cl	-9	-4	15	-3	1
COc1ccc(-c2[nH]ncc2CN2CCN(c3ccc(F)cc3)CC2)cc1	16	5	-8	4	0
Cc1ccc2c(c1)c1c3n2CCN(C(=O)CCl)C3CCC1 (centres undefined)	7	-3	-50	nt	0
COc1ccc(NC2CCCN(C(=O)CCOc3ccccc3)C2)cc1 (centres undefined)	3	0	3	nt	0
O=C(CSc1nnc(-c2ccc(Cl)cc2)o1)N1CCOCC1	-154	-58	-126	nt	1
Cc1ccc(NS(=O)(=O)c2ccc(C(=O)NCC3CCCO3)cc2)cc1 (centres undefined)	-27	9	-4	11*	-1
O=C(CN1C(=O)c2ccccc2S1(=O)=O)c1ccc(O)c(O)c1	64*	8	2	-3	-1
C/C(=N\NC(=O)C(c1ccccc1)c1ccccc1)c1ccc(O)cc1	3	1	-12	nt	-1
COc1ccc(OC)c(N(CC(=O)Nc2cccnc2)S(C)(=O)=O)c1	5	5	-19	9.6*	0
S=C(Nc1ccccc1)N1CCn2c(nc3ccccc32)C1	17	-5	8	2	0
COC(=O)C1=C(CS(=O)(=O)c2ccc(OC)c(OC)c2)NC(=O)NC1c1ccc(O)c(OC)c1 (centres undefined)	3	-18	10	nt	-1
c1ccc(-c2nc(N3CCOCC3)c3ccccc3n2)nc1	6	1	-13	0	0
Nn1c(SCc2ccccc2)nc2ccccc21	-127	2	-168	nt	5
O=C(Nc1nc2ccccc2[nH]1)c1ccc(Cl)cc1	66*	18	26	nt	-2
CCCN(C(=O)c1cn(-c2ccccc2)nc1-c1ccc(OC)cc1)C1CCS(=O)(=O)C1 (centres undefined)	4	7	nt	nt	0
Cc1ccc(S(=O)(=O)N2CCC(C(=O)OCC(=O)N3CC(C)CC(C)C3)CC2)cc1C (centres undefined)	16	13	nt	nt	0
O=[N+]([O-])c1ccc(O)c(/C=N/Nc2ncnc3c2cnn3-c2ccccc2)c1	66*	6	15	nt	0
O=C(CN1CCN(C(=O)c2c(F)cccc2F)CC1)Nc1ccccc1C(F)(F)F	12	-2	-16	nt	-2

Source: PubChem
